# Screening results: PubChem, National Center for Advancing Translational Sciences (NCATS)
# A549 viability – kills or reduces viability of A549 cells in Nrf2 counter-screen | A549 ARE-Fluc cells, CellTiter-Fluor viability, 18-24 h | Potency, µM (series often up to 46 µM), most hits filed as inhibitors | 390,000 tested, 0.16% active
#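 A549 ARE_Fluc cells in 5% FBS OPTI-MEM were exposed to compounds in concentration-response for 18-24 h at 37 deg C. Viability was read by CellTiter-Fluor fluorescence (Ex 405/Em 525) after 30 min, before the luciferase read.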
# LDHA inh – blocks human lactate dehydrogenase A; P00338; purified LDHA, NADH/diaphorase-resazurin fluorescence; hits give low values; activity change, % (values are at about 110 or 230 µM); 480,000 tested, 0.15% active; AID 1347041; in the data active = activity change below about -30%; inconclusive = mostly about -25% to -30%
#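 Resorufin fluorescence (ex540/em590), read at 0 and 20 min after diaphorase/resazurin addition, reports the NADH left after a 5 min room-temperature reaction of 2 nM human LDH5 with 0.06 mM NADH and 0.2 mM pyruvate.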
# Nrf2 inh – inhibitors of Nrf2 signaling. A549 ARE-Fluc reporter, luciferase luminescence, 18-24 h. 360,000 tested, 2.1% active. Potency, µM (highest dose often 46 µM), usual class: inhibitors; note: nearly all actives have a fitted effect of over 60% in size
#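 Concentration-response testing used A549 ARE_Fluc cells at 5000 cells/well. Following an 18-24 h compound incubation, viability was read by fluorescence (Ex 405/Em 525) and luciferase output by luminescence.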
# IDH1 R132H inh – human IDH1 R132H inhibition. IDH1-R132H enzyme, NADPH consumption, diaphorase/resazurin fluorescence. O75874. AID 602179. Potency, µM (highest dose often 76.6 µM), most hits filed as inhibitors. 390,000 tested, 0.093% active; note: nearly all actives have a fitted effect of over 65% in size
#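 IDH1-R132H (0.5 ug/mL dispensed) in pH 7.5 Tris buffer was preincubated 30 min with compound, then given a substrate mix of 0.016 mM NADPH and 2 mM alpha-KG for 80 min at room temperature; remaining NADPH was read by diaphorase/resazurin fluorescence.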
# Nrf2 ARE act – activators of Nrf2 (ARE) signaling; AREc32 ARE-luciferase reporter (MCF7-derived line), luminescence, 24 h; 410,000 tested, 0.31% active; Potency, µM (series often up to 46.1 µM), usual class: activators; AID 624171; note: nearly all actives have a fitted effect of over 65% in size
#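 ARE-driven firefly luciferase activity in AREc32 cells measured after a 24 hr compound exposure at 37 deg C, using Steady-Glo reagent and a 30 min room-temperature hold.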
# 12-LOX inh – ALOX12 (human) lipoxygenase inhibition | P18054 | purified 12hLO, xylenol orange hydroperoxide absorbance | Potency, µM (highest dose often 108 µM), actives largely listed as inhibitors | 580,000 tested, 1.1% active | AID 1671190
# Target sequence (P18054 whole entry, looked up): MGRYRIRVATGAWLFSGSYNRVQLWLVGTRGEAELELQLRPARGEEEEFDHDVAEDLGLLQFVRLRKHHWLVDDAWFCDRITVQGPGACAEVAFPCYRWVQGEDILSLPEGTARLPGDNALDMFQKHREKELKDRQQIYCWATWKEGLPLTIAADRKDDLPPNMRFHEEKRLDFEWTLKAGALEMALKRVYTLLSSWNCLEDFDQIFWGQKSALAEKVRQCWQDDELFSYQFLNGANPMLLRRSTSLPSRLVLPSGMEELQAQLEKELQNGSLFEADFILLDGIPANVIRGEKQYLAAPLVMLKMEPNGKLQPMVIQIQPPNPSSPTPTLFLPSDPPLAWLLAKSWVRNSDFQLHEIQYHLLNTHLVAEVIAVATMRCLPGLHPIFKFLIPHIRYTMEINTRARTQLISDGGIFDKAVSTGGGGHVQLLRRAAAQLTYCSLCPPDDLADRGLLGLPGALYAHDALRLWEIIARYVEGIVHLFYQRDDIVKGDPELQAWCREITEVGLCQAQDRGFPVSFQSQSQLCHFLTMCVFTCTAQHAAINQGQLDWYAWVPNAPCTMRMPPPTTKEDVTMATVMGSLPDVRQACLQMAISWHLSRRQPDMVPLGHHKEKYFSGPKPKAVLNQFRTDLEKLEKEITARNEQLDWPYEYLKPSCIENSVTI
#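 Purified human 12hLO at 150 nM in 25 mM Hepes, 0.01% Triton X-100, pH 7.0, preincubated 15 min at room temperature with compound. Reaction started with 40 uM arachidonic acid, 30 min at room temperature. Hydroperoxide measured by Fe-xylenol orange, 573/405 nm absorbance ratio.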
# A number is an active result; – = inactive; ? = inconclusive; · = no result shown; ! = repeats disagree. This is a sample that favours compounds with a hit; in the whole collection about 2.7% have one here. Unless noted, calls come from the whole dose curve; as a rule, active = well fitted curve in the direction sought with a large enough effect; inconclusive = small, poorly fitted or top-dose-only effect, or another doubt; inactive = no such curve, though single readings can be large; an effect the other way counts as inactive or inconclusive.
SMILES,A549 viability,LDHA inh,Nrf2 inh,IDH1 R132H inh,Nrf2 ARE act,12-LOX inh
CC(C)(C)c1ccc(OCCNC(=S)Nc2ccccc2)cc1,?,–,16.4µM,–,–,44.7µM
CCN1C(=O)[C@@H]2[C@@H]3CN(S(=O)(=O)c4ccc(C)cc4)[C@@H](c4ccccc4)[C@@H]3C(=O)C[C@@H]2C1=O,·,–,·,·,–,?
Cc1sc2ncnc(Sc3nnnn3-c3ccccc3)c2c1C,–,–,?,–,8.9µM,–
CCOC(=O)c1c(S(=O)(=O)N2CCCC2)nn(CC)c1C,·,–,·,·,·,13µM
CCN(CC)S(=O)(=O)c1cccc(S(=O)(=O)c2cccc(S(=O)(=O)N(CC)CC)c2)c1,–,–,9.2µM,–,–,–
O=c1c2ccccc2nc(SCc2nnc(-c3ccccc3)o2)n1CCCO,·,–,·,·,·,–
CC(C)(C)c1ccc(-c2cc(C[C@H]3CNCC[C@H]3CC(=O)N3CCC(n4c(=O)[nH]c5ccccc54)CC3)no2)cc1,·,·,·,·,·,32µM
Cn1cc2c(C(F)F)cc(=O)n(CCC(=O)O)c2n1,·,–,·,·,·,?
O=c1cnnc(N/N=C/c2c[nH]c3ccccc23)[nH]1,–,–,?,–,13µM,–
Cc1cccc(N2CCN(C(=O)CSCc3c(C)noc3C)CC2)c1C,–,–,1.8µM,–,–,·
CC(=O)N1CCN(C(=O)CCc2nc3ccccc3c(=O)[nH]2)CC1,–,–,·,–,–,–
Oc1ccccc1CNc1cnc2ccccc2c1,–,–,?,–,?,?
COc1ccc(Br)cc1CN1CCCC(C(=O)N2CCCCCC2)C1 (stereo not drawn),–,-32.9,·,–,–,?
Cc1cc(C)nc(NCC(O)CNc2ccccc2Cl)n1 (stereo not drawn),–,–,?,–,–,39.8µM
CCN(CC)c1ccc(-c2sc(Nc3ccccc3)n[n+]2-c2ccc(F)cc2)cc1,–,–,–,–,–,?
C=CCNC(=O)C1CCC(CNc2nc(=S)[nH]c3ccccc23)CC1 (stereo not drawn),–,–,?,–,–,–
CCCn1c(N)c(N(CCOC)C(=O)c2cccnc2OCC)c(=O)[nH]c1=O,·,–,·,·,·,16µM
O=C(Oc1cc(-c2ccccc2)no1)c1ccc(Cl)cc1,–,–,–,–,–,32µM
Cc1ccc(S(=O)(=O)NCCC2=CCCCC2)cc1C(N)=O,–,–,10µM,–,–,–
COC(=O)[C@H](CC(C)C)N1Cc2cc(OC)cc(OC)c2-c2ccccc2S1(=O)=O,–,–,–,–,–,25µM
O=Cc1cc(Cl)c(O)c(Br)c1,·,–,·,·,·,?
Cc1nc(-c2ccc3c(c2)-c2ccccc2C3)cs1,·,–,·,·,·,0.32µM
CCOC(=O)C(Cc1ccccc1)(Nc1ccccc1OC)C(O)c1ccc(C#N)cc1 (stereo not drawn),·,·,·,·,·,–
Cc1ccc(NC(=O)Cn2nc(C(=O)O)c3ccccc3c2=O)c(Cl)c1,·,–,·,·,·,–
COc1ccccc1C(=O)COC(=O)Cc1coc2cc(C)ccc12,·,–,·,·,·,–
SMILES,A549 viability,LDHA inh,Nrf2 inh,IDH1 R132H inh,Nrf2 ARE act,12-LOX inh
CC(C)(C)c1ccc(C(=O)Nc2ccc(NC(=O)CCC(=O)O)cc2O)cc1,·,–,·,·,·,?
CC(C)(C)C(=O)Nc1ccc(C(=O)Nc2cccc(Oc3ccc(C(=O)O)c(C(=O)O)c3)c2)cc1,–,–,21µM,–,–,–
COc1ccccc1NS(=O)(=O)c1ccc(NC(=O)c2ccccn2)cc1,–,–,21µM,–,–,–
CC(NC(=O)c1ccc(O)c(Cl)c1)c1ccccc1F (stereo not drawn),·,–,·,·,·,–
CCC1CN(Cc2cn(-c3ccccc3C)nc2-c2ccc(OC)c(F)c2)CCO1 (stereo not drawn),·,·,·,·,·,–
C=C(C)COc1ccc2c(=O)c(Oc3ccc(C(=O)OCCC)cc3)coc2c1,·,–,·,·,·,–
O=C(Nc1ccc2[nH]ncc2c1)c1cnc2c(cnn2C2CCCC2)c1,·,–,·,·,·,–
O=C(c1ccc(F)cc1)N(c1ccccc1F)C(CCc1ccccc1)c1nc2ccccc2[nH]1 (stereo not drawn),·,·,·,·,·,5µM
Nc1nnc(N)c2ccccc12,–,–,–,–,–,–
